From PubChem BioAssay (NCI)
The panel holds about 83,000 compounds, 20% with a hit somewhere; the sample as a whole holds those more often.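 How to read the values: 0–100, growth inhibition (40 = 60% inhibited); 0, no net growth; -100 to 0, cell death (-40 = 40% of starting cells died; -100 = all dead).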 Unmarked numbers belong to inactive results. Calls of active or inactive are those of the source. The calls were made as follows: active = growth percent below 10; inactive = the rest.

tested on: MDA-MB-231 breast; assay: NCI-60 one-dose screen, 48 h (100 = growth as untreated, 0 = no growth, -100 = all killed); conditions: 10 µM

Row | SMILES | growth
1 | O=C1/C(=C\c2cn(C(=O)c3ccc(Cl)cc3)c3ccccc23)c2ccccc2N1C(=O)c1ccc(Cl)cc1 | 81.2%
2 | Cc1ccc(Nc2cc(C)nc(NCCCNc3ccnc4cc(Cl)ccc34)n2)cc1 | -92.4% (active)
3 | COc1ccc(-c2nnc(-c3c(-c4ccccc4)nc4ncccn34)o2)cc1OC | 91.3%
4 | Oc1[nH]c2cc(Cl)ccc2c1/C=c1/ccc2c(c1)N=C(c1cc(F)cc(F)c1)N=2 | 66.7%
5 | Cc1cc(N(CCCNc2ccnc3cc(Cl)ccc23)Cc2ccc3c(c2)OCO3)nc(N2CCOCC2)n1 | 14.4%
6 | COc1cc(/C=N/NC(=O)c2ccccc2Nc2ccnc(C(F)(F)F)c2)ccc1O | 112%
7 | Cc1cc(N(CCCNc2ccnc3cc(Cl)ccc23)Cc2ccc3c(c2)OCO3)nc(N2CCCCC2)n1 | -47.2% (active)
8 | Clc1ccc2c(NCCCNc3nccc(Nc4ccc(Br)cc4)n3)ccnc2c1 | -90% (active)
9 | Cc1cc(N(CCCNc2ccnc3cc(Cl)ccc23)Cc2cccs2)nc(Cl)n1 | 46.6%
10 | Clc1ccc(Nc2ccnc(NCCCNc3ccnc4cc(Cl)ccc34)n2)cc1 | -86% (active)
11 | Cc1cc(Cl)nc(N(CCCNc2ccnc3cc(Cl)ccc23)Cc2cccs2)n1 | 17.2%
12 | CCCCN(CCCC)c1cc(C(=O)CCCCCN)c2ccccc2n1 | 78.3%
13 | COc1ccc(-c2nc3sccn3c2-c2nc3c([nH]2)C(=O)c2ccccc2C3=O)cc1 | 96.1%
14 | CN(C)CCNC(=O)c1cccn2c(=O)c3cc4ccccc4cc3nc12 | 22%
15 | CC(C)=CCc1cc(O)cc2c1OC(C=C(C)C)C1=C2C(=O)C2=C(NCCS2(=O)=O)C1=O (stereo not given) | -8.67% (active)
16 | Clc1ccc(Nc2ccnc(NCCNc3ccnc4cc(Cl)ccc34)n2)cc1 | -20.4% (active)
17 | COc1cc(-c2nc(-c3nnc(-c4ccc(F)c(Cl)c4)o3)c3ccccn23)cc(OC)c1OC | 57.3%
18 | COc1ccc(-c2nc3ccccn3c2-c2nnc(-c3cc(OC)c(OC)c(OC)c3)o2)cc1 | 46.9%
19 | CN1CCC(CNc2cc(C3(C(=O)Nc4cc(C(=O)Nc5ccc(Cl)c(C(F)(F)F)c5)ccc4F)CC3)ncn2)CC1 | -32.2% (active)
20 | CN1CCC2(CC1)NC(=O)c1c(c3ccc(Cl)c(Cl)c3n1C)C2C#N (stereo not given) | 55%

Row | SMILES | growth
21 | COc1ccc(-c2nc3ncccn3c2-c2nnc(-c3ccsc3C)o2)cc1 | 80.6%
22 | COc1ccc2c(c1)/C(=C\c1c[nH]c3ccc(OC)cc13)C(=O)N2 | 42.3%
23 | O=C(Nc1cccc(Br)c1)c1cc(=O)[nH]c2ccccc12 | 93.6%
24 | NC(=O)CC1(c2ccccc2)CCCCC1 | 105%
25 | COC(=O)C(=C\c1ccc2c(c1)OCO2)/C(=C/c1ccc2c(c1)OCO2)C(=O)OC | 107%
26 | Fc1ccc(-c2nnc(-c3c(-c4ccc(F)cc4)nc4ccccn34)o2)cc1 | 78.9%
27 | COc1ccc(Nc2cc(C)nc(NCCCNc3ccnc4cc(Cl)ccc34)n2)cc1 | -67.7% (active)
28 | COc1cc(-c2nnc(-c3c(-c4ccc(F)cc4)nc4ccccn34)o2)cc(OC)c1OC | 64.6%
29 | CCN(CC)CCNc1ccc(CO)c2oc3cc(Cl)ccc3c(=O)c12 | 83.7%
30 | CC(C)=CCc1cc(O)cc2c1OC(C=C(C)C)C1=C2C(=O)C2=C(C1=O)S(=O)(=O)CCN2 (stereo not given) | 17.5%
31 | Cc1cc(Nc2ccc(Cl)cc2)nc(NCCCNc2ccnc3cc(Cl)ccc23)n1 | -88.2% (active)
32 | CC12O[C@H](C[C@@H](OC(=O)c3ccccc3)[C@H]1O)n1c3ccccc3c3c4c(c5c6ccccc6n2c5c31)C(=O)NC4=O | 53.3%
33 | Cc1ccc(C(=O)Nc2cccc(F)c2)cc1NC(=O)C1(c2ncnc3[nH]ccc23)CC1 | 54.8%
34 | COc1cc(-c2nc(-c3nnc(-c4ccccc4Cl)o3)c3ccccn23)cc(OC)c1OC | 90.7%
35 | COc1ccc(Nc2ccnc(NCCNc3ccnc4cc(Cl)ccc34)n2)cc1 | 37.3%
36 | COc1cc(Nc2ccnc(NCCNc3ccnc4cc(Cl)ccc34)n2)cc(OC)c1 | 27.1%
37 | O=C(Nc1nc2ccc(F)cc2s1)c1cc(-c2ccc(F)cc2)n2nc(-c3ccccc3)cc2n1 | 83.5%
38 | CC12O[C@H](C[C@@H](O)[C@H]1O)n1c3ccccc3c3c4c(c5c6ccccc6n2c5c31)C(=O)N(CCCN)C4=O | 41.1%
39 | COc1ccc(-c2nc3ncccn3c2-c2nnc(-c3ccc(F)cc3)o2)cc1 | 88.9%

tested on: RXF 393 renal; assay: as above; conditions: 10 µM

Row | SMILES | growth
40 | O=C1/C(=C\c2cn(C(=O)c3ccc(Cl)cc3)c3ccccc23)c2ccccc2N1C(=O)c1ccc(Cl)cc1 | 83.3%
41 | Cc1ccc(Nc2cc(C)nc(NCCCNc3ccnc4cc(Cl)ccc34)n2)cc1 | -92.1% (active)
42 | COc1ccc(-c2nnc(-c3c(-c4ccccc4)nc4ncccn34)o2)cc1OC | 98.3%
43 | Oc1[nH]c2cc(Cl)ccc2c1/C=c1/ccc2c(c1)N=C(c1cc(F)cc(F)c1)N=2 | 1.45% (active)
44 | Cc1cc(N(CCCNc2ccnc3cc(Cl)ccc23)Cc2ccc3c(c2)OCO3)nc(N2CCOCC2)n1 | -48% (active)
45 | Cc1cc(N(CCCNc2ccnc3cc(Cl)ccc23)Cc2ccc3c(c2)OCO3)nc(N2CCCCC2)n1 | -74.5% (active)
46 | Clc1ccc2c(NCCCNc3nccc(Nc4ccc(Br)cc4)n3)ccnc2c1 | -92.7% (active)
47 | Cc1cc(N(CCCNc2ccnc3cc(Cl)ccc23)Cc2cccs2)nc(Cl)n1 | 46.2%
48 | Clc1ccc(Nc2ccnc(NCCCNc3ccnc4cc(Cl)ccc34)n2)cc1 | -89.3% (active)
49 | Cc1cc(Cl)nc(N(CCCNc2ccnc3cc(Cl)ccc23)Cc2cccs2)n1 | 0.398% (active)
50 | CCCCN(CCCC)c1cc(C(=O)CCCCCN)c2ccccc2n1 | 82.5%
51 | COc1ccc(-c2nc3sccn3c2-c2nc3c([nH]2)C(=O)c2ccccc2C3=O)cc1 | 98.2%
52 | CN(C)CCNC(=O)c1cccn2c(=O)c3cc4ccccc4cc3nc12 | -89.5% (active)
53 | CC(C)=CCc1cc(O)cc2c1OC(C=C(C)C)C1=C2C(=O)C2=C(NCCS2(=O)=O)C1=O (stereo not given) | -2.85% (active)
54 | Clc1ccc(Nc2ccnc(NCCNc3ccnc4cc(Cl)ccc34)n2)cc1 | 0.0582% (active)
55 | COc1cc(-c2nc(-c3nnc(-c4ccc(F)c(Cl)c4)o3)c3ccccn23)cc(OC)c1OC | 40.4%
56 | COc1ccc(-c2nc3ccccn3c2-c2nnc(-c3cc(OC)c(OC)c(OC)c3)o2)cc1 | 74.3%
57 | CN1CCC(CNc2cc(C3(C(=O)Nc4cc(C(=O)Nc5ccc(Cl)c(C(F)(F)F)c5)ccc4F)CC3)ncn2)CC1 | -46.8% (active)

Row | SMILES | growth
58 | COc1ccc(-c2nc3ncccn3c2-c2nnc(-c3ccsc3C)o2)cc1 | 82.8%
59 | COc1ccc2c(c1)/C(=C\c1c[nH]c3ccc(OC)cc13)C(=O)N2 | 60.5%
60 | O=C(Nc1cccc(Br)c1)c1cc(=O)[nH]c2ccccc12 | 77.4%
61 | NC(=O)CC1(c2ccccc2)CCCCC1 | 114%
62 | Fc1ccc(-c2nnc(-c3c(-c4ccc(F)cc4)nc4ccccn34)o2)cc1 | 85.9%
63 | COc1ccc(Nc2cc(C)nc(NCCCNc3ccnc4cc(Cl)ccc34)n2)cc1 | -90.4% (active)
64 | COc1cc(-c2nnc(-c3c(-c4ccc(F)cc4)nc4ccccn34)o2)cc(OC)c1OC | 66.9%
65 | CCN(CC)CCNc1ccc(CO)c2oc3cc(Cl)ccc3c(=O)c12 | 73.3%
66 | CC(C)=CCc1cc(O)cc2c1OC(C=C(C)C)C1=C2C(=O)C2=C(C1=O)S(=O)(=O)CCN2 (stereo not given) | 73.3%
67 | Cc1cc(Nc2ccc(Cl)cc2)nc(NCCCNc2ccnc3cc(Cl)ccc23)n1 | -91.9% (active)
68 | CC12O[C@H](C[C@@H](OC(=O)c3ccccc3)[C@H]1O)n1c3ccccc3c3c4c(c5c6ccccc6n2c5c31)C(=O)NC4=O | 15.6%
69 | Cc1ccc(C(=O)Nc2cccc(F)c2)cc1NC(=O)C1(c2ncnc3[nH]ccc23)CC1 | 91.5%
70 | COc1cc(-c2nc(-c3nnc(-c4ccccc4Cl)o3)c3ccccn23)cc(OC)c1OC | 90.8%
71 | COc1ccc(Nc2ccnc(NCCNc3ccnc4cc(Cl)ccc34)n2)cc1 | 55.7%
72 | COc1cc(Nc2ccnc(NCCNc3ccnc4cc(Cl)ccc34)n2)cc(OC)c1 | 46.2%
73 | O=C(Nc1nc2ccc(F)cc2s1)c1cc(-c2ccc(F)cc2)n2nc(-c3ccccc3)cc2n1 | 104%
74 | CC12O[C@H](C[C@@H](O)[C@H]1O)n1c3ccccc3c3c4c(c5c6ccccc6n2c5c31)C(=O)N(CCCN)C4=O | 26.4%
75 | COc1ccc(-c2nc3ncccn3c2-c2nnc(-c3ccc(F)cc3)o2)cc1 | 111%
